# KAT2A inh: qHTS Assay for Inhibitors of GCN5L2. Histone acetyltransferase KAT2A (Homo sapiens), Q92830. GCN5L2 HAT assay, ThioGlo1 CoA-SH fluorescence. Potency, µM (titrated, usually from 58.9 µM), inactives show at the highest dose activity change, negative = inhibition, usual class: inhibitors. actives 0.21% (n = 390,000). AID 504327, 2011
# Target sequence (Q92830 whole entry, looked up): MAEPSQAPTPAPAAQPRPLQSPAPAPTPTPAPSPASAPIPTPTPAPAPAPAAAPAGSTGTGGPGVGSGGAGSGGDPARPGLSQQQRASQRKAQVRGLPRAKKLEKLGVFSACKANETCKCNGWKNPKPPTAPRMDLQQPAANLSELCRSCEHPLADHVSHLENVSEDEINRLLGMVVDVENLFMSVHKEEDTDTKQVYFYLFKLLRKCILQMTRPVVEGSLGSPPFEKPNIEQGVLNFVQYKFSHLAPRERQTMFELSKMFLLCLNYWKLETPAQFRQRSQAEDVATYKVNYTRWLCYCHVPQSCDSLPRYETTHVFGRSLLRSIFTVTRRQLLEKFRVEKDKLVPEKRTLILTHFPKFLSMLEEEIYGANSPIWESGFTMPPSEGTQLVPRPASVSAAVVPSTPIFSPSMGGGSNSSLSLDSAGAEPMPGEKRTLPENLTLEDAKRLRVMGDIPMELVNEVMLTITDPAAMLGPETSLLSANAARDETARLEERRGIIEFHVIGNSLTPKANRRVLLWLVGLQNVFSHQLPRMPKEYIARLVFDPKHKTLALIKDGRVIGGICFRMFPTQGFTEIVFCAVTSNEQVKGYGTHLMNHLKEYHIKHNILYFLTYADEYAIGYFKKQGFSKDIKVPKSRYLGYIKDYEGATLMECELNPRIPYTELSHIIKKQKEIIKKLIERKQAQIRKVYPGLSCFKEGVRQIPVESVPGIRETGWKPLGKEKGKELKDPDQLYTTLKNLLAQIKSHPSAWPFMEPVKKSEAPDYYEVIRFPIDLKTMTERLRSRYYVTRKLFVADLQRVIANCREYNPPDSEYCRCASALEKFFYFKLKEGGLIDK
#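 ThioGlo1-coupled HAT assay: 20nM GCN5L2, 70uM acetyl-CoA, 75uM H3(1-25) peptide, pH 7.5. Fluorescence read at 340/540nm at start and after 20 min at room temperature.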
# DT40 TDP1 no CPT: qHTS for Inhibitors of human tyrosyl-DNA phosphodiesterase 1 (TDP1): qHTS in cells in absence of CPT. DT40 Tdp1-/- hTDP1 cells, no CPT, ATP luminescence, 48 h. Potency, µM (doses to about 46.2 µM), inactives show top-dose activity change, negative = growth inhibition, hits mostly inhibitors. actives 15% (n = 420,000); note: nearly all actives have a fitted effect of over 55% in size
#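 Cells were dispensed at 400 per well, compounds added by pin tool, plates incubated ≥48 hr at 37 °C, then CellTiter-Glo added for 30 min at room temperature before luminescence reading. Line: DT40 Tdp1-/- complemented with hTDP1; camptothecin omitted.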
# VDR inhibitor: Inhibitors of the vitamin D receptor (VDR): qHTS. Vitamin D3 receptor (Homo sapiens), P11473. VDR-SRC2-3 peptide fluorescence polarization, 2 h. Potency, µM, for the others: max response, negative = inhibition, hits mostly inhibitors. actives 0.93% (n = 400,000). AID 504847, 2011
#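 Signal is fluorescence polarization, reporting how far test compounds block the interaction of VDR with the SRC2-3 coregulator peptide after a 2 h room-temperature incubation.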
# TDP1 inh: qHTS Assay for Inhibitors of Tyrosyl-DNA Phosphodiesterase (TDP1); Tyrosyl-DNA phosphodiesterase 1 (Homo sapiens), Q9NUW8; recombinant TDP1, AlphaScreen DNA substrate cleavage; Potency, µM (titrated, usually from 130 µM), without a hit: top-dose activity change, negative = inhibition, most hits filed as inhibitors; actives 0.28% (n = 350,000); AID 485290, 2010; note: nearly all actives have a fitted effect of over 40% in size
#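 AlphaScreen read-out: signal falls as enzyme removes the 3' tyrosine-FITC from a 5'-biotinylated DNA oligo (15 nM, 5 min, RT). Enzyme was E. coli-made recombinant Tdp1 at 1 nM, exposed to compound for 15 min beforehand; beads 10 ug/ml, 10 min.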
# PLK1 PBD inh: qHTS for Inhibitors of PLK1-PDB (polo-like kinase 1 - polo-box domain): Primary Screen | Potency, µM, without a hit: max response, negative = inhibition, actives largely listed as inhibitors | AID 720504, 2013 | Plk1 PBD binding of FITC phosphopeptide, fluorescence polarization | actives 2.8% (n = 360,000) | Serine/threonine-protein kinase PLK1 (Homo sapiens), P53350; note: series mostly up to about 57 µM; nearly all actives have a fitted effect of over 65% in size
# TDP1 cell CPT: qHTS for Inhibitors of human tyrosyl-DNA phosphodiesterase 1 (TDP1): qHTS in cells in presence of CPT; AID 686979, 2013; actives 12% (n = 420,000); Potency, µM (top dose mostly 46.2 µM), inactives show top-dose activity change, negative = growth inhibition, most hits filed as inhibitors; chicken DT40 Tdp1-/-;hTDP1 cells + 20 nM CPT, ATP luminescence, 48 h; note: nearly all actives have a fitted effect of over 55% in size
#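 Chicken DT40 Tdp1-/- cells stably complemented with human TDP1 were seeded at 400 cells/well in medium containing 20 nM camptothecin, exposed to pin-transferred compounds, and grown at 37 °C for at least 48 hr. Viability was read as ATP luminescence.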
# Starred values were filed as active, the others as inactive; ? = inconclusive; nt = no result shown; [ ] = dose if it differs, or a comment. Most compounds without a hit are left out; they make up all but 18% or so of the library. Calls come from the whole dose curve; as a rule, active = well fitted curve in the direction sought with a large enough effect; inconclusive = small, poorly fitted or top-dose-only effect, or another doubt; inactive = no such curve, though single readings can be large; an effect the other way counts as inactive or inconclusive. % is set by controls: 0 for no effect and ±100 for the full control effect; potency is the fitted concentration of half-maximal effect.
SMILES,KAT2A inh,DT40 TDP1 no CPT,VDR inhibitor,TDP1 inh,PLK1 PBD inh,TDP1 cell CPT
Cc1ccc(OC2CCN(C(=O)[C@H]3O[C@@H](n4ccc(N)nc4=O)[C@H](O)[C@@H]3O)CC2)cc1,nt,-4%,nt,nt,-3%,0%
NC(=O)c1cc([N+](=O)[O-])c(Cl)cc1NCc1ccncc1,-3%,?,2%,0%,-5%,?
O=C(Nc1ccc(F)c(F)c1)c1cc(S(=O)(=O)NCc2ccc3c(c2)OCO3)ccc1F,5%,-21%,25%,8%,nt,-8%
CCOC(=O)c1ccccc1Nc1nc2ccc(C)cc2n2nnnc12,-5%,-18%,-16%,0%,nt,?
CC(C)CN1C(Nc2ccccc2)=NC[C@@H]1C,-2%,14%,0%,nt,-7%,0%
CS(=O)(=O)N(CC(=O)N1CCN(c2cccc(Cl)c2)CC1)C1CCCCC1,-13%,?,0%,7%,-4%,-28%
CC(=O)Nc1ccc(-n2cc(-c3ccccc3)[nH]c2=S)cc1,-3%,?,-11%,4%,-16%,-8%
Cc1cccc(OCCC(=O)Nc2ccc(S(=O)(=O)N3CCCC3)cc2)c1,-13%,?,1%,-1%,-6%,?
CCOc1ccc(C2=CSC3=NCCN23)cc1,-14%,-26%,-27%,3%,-8%,-13%
CCOC(=O)[C@]12CCCC=C1N(Cc1ccc(Cl)cc1Cl)C(=O)[C@H](CC(=O)N1CCSCC1)C2,nt,-25%,nt,nt,-6%,-3%
COC(=O)c1ccc(CN2CCN(CCc3ccccc3)C(CCO)C2)cc1 (centres undefined),9%,-20%,1%,4%,-11%,0%
Cc1cc(OCC(=O)Nc2cc(S(=O)(=O)N3CCOCC3)ccc2N2CCCC2)ccc1C(C)C,3%,8.2µM*,16%,-6%,-5%,12µM*
COc1ccc(CCNC(=O)CCn2c(=O)c3ccccc3n(Cc3c(C)cc(C)cc3C)c2=O)cc1OC,2%,-1%,-8%,-2%,nt,-1%
O=C(N/N=C/c1cc([N+](=O)[O-])ccc1Cl)c1cnccn1,-3%,5.8µM*,-18%,6%,-10%,3.3µM*
Brc1ccc2c(c1)C(c1ccc(N3CCOCC3)cc1)=NNC(c1cccs1)=N2,-10%,21µM*,-12%,5%,8%,?
CC1(C(=O)Nc2ncc(Cc3ccc(Br)cc3)s2)Cc2ccccc2C(=O)O1 (centres undefined),-14%,23µM*,10%,5%,nt,23µM*
COc1ccc([C@H]2CC(=O)C=C(c3ccc4ncccc4c3)C2)cc1OC,-4%,21µM*,-6%,3%,-5%,?
COc1ccc(S(=O)(=O)N(CC(=O)Nc2ccccc2Br)Cc2ccccc2)cc1,-10%,?,4%,4%[12.3 µM],nt,?
CC1CN(C(=O)c2ccc(COc3ccccc3Cl)o2)CC(C)O1 (centres undefined),2%,?,9%,-1%,-8%,-5%
CC(C)(C)c1ccc(-c2noc(CNC(=O)c3ccco3)n2)cc1,-2%,?,2%,7%,-4%,-29%
C(=N\Nc1ccccc1)/c1ccc(N2CCOCC2)cc1,-22%,-23%,2%,9%,-5%,?
COc1ccc(CN(Cc2ccco2)C(=O)COc2ccccc2Cl)cc1,-12%,23µM*,10%,0%,nt,?
COc1ccc(C2C(C#N)=C(C)NC3=C2C(=O)CC(C)(C)C3)cc1 (centres undefined),-12%,-14%,19%,-3%,-5%,-29%
O=C(CN1CCN(C(=O)c2cc(C3CC3)nn2-c2ccccc2)CC1)Nc1ccc(F)cc1,nt,?,nt,nt,-6%,-26%
COc1ccc(C(=O)C2CCCN(Cc3c(O)cccc3OC)C2)cc1OC (centres undefined),1%,7.3µM*,20%,nt,-8%,?
SMILES,KAT2A inh,DT40 TDP1 no CPT,VDR inhibitor,TDP1 inh,PLK1 PBD inh,TDP1 cell CPT
CCOc1cc(C2Nc3ccccc3C(=O)N2Cc2ccco2)ccc1OCc1ccccc1Cl (centres undefined),nt,3.5µM*,-27%,0%,nt,10µM*
CC1=CC(C)(C)N(S(=O)(=O)c2ccc(C)cc2)c2ccccc21,-4%,18µM*,4%,4%,3%,12µM*
C#CCOCCOCCOCCNc1nc(N2CCN(C(=O)CCCCCCCCCCNC(=O)Cn3cc(C[C@@H](C)O)nn3)CC2)nc(N2CCN(C(=O)CCCCCCCCCCNC(=O)Cn3cc(C[C@@H](C)O)nn3)CC2)n1,-3%,9.2µM*,-20%,0%,0%,6.5µM*
COc1cccc(/C=N/NC(=O)c2nc(-c3ccccc3)cc(-c3ccccc3)n2)c1,-23%,21µM*,3%,-8%,-5%,16µM*
O=c1c2ccccc2nc(/C=C/c2ccccc2)n1CCCO,0%,?,-3%,nt,2%,?
CC1CCN(c2ccc(-c3cccs3)nn2)CC1,-25%,10µM*,-13%,nt,-6%,?
Fc1ccc(Nc2nc(NCc3ccccc3)nc3ccsc23)cc1,nt,9.2µM*,nt,nt,-11%,8.2µM*
Cc1nn(C(=O)c2ccc(Cl)cc2)c(C)c1S(=O)(=O)N1CCOCC1,-1%,-7%,-6%,7%,nt,-16%
CN(Cc1ccc2c(c1)CCCN2C)C(=O)[C@H]1O[C@@H](n2cnc3c(N)ncnc32)[C@H](O)[C@@H]1O,nt,?,nt,nt,-7%,-27%
CCOc1ccc2nc(NC(=O)c3nc(SC(C)C)ncc3Cl)sc2c1,-7%,8.2µM*,3%,0%,nt,9.2µM*
COC(=O)c1cc(=O)[nH]c(SCc2cccc(C)c2)n1,0%,2%,3%,3%,-2%,26%
CCOc1ccccc1N1CCN(CC(=O)N(C)CC(=O)Nc2ccccc2CC)CC1,nt,-20%,nt,nt,-2%,-8%
Cc1ccc(C(C)C)c(OCC(=O)Nc2cc(-c3nc4ccccc4[nH]3)ccc2C)c1,-12%,3.7µM*,10%,1%,nt,4.6µM*
Oc1ccccc1-c1nnc(COc2ccc(Cl)cc2Cl)o1,-1%,?,79µM*,-14%,27µM*,21µM*
Cc1ccc(S(=O)(=O)N/N=C\c2ccc([N+](=O)[O-])o2)cc1,-3%,16µM*,-2%,8%,-18%,15µM*
COc1cccc(C(=O)NCCS(=O)(=O)N2CCC(C)CC2)c1,-5%,-1%,-12%,-9%[0.505 µM],-3%,-3%
O=S(=O)(c1ccc(Br)s1)N1CCN(c2ccnc3cc(Cl)ccc23)CC1,-12%,18µM*,11%,-10%,2%,?
Fc1cccc(Cl)c1CNCCSc1nnnn1-c1ccccc1,-10%,?,9%,7%,nt,?
CCCCC[n+]1ccn(C2=C([O-])c3ccccc3C(=O)/C2=N\S(=O)(=O)c2ccccc2)c1,-2%,18µM*,-12%,4%,0%,15µM*
O=C(NCCCCCCCN1CCCCCCC1)C(C1CCCCC1)C1CCCCC1,nt,15µM*,-21%,nt,-16%,13µM*

# Bioassay records (PubChem)
